AmpC nodet inh: AmpC beta-lactamase inhibition, detergent-free assay | P00811 | AmpC nitrocefin hydrolysis, absorbance 480 nm, no detergent | Potency, µM (series often up to 28.7 µM) | 1.8% of 71,000 active
Target sequence (P00811 whole entry, looked up): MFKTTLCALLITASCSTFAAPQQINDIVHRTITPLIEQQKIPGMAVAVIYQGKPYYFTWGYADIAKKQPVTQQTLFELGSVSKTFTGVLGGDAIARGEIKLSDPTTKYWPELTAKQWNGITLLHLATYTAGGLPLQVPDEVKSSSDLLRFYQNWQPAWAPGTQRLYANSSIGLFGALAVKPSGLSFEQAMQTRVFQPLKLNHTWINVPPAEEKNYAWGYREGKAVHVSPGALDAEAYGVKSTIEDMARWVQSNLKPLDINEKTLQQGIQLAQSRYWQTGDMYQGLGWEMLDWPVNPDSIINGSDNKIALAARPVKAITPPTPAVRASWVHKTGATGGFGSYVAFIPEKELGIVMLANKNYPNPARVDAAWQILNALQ
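Enzyme, pH 7.0 phosphate. Compound titrations were pre-incubated with AmpC for 15 min at room temperature before nitrocefin (stock 800 uM) addition; product formation was recorded at 480 nm every 20 s for 4 min.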
SmPrx2 inh: inhibitors of Schistosoma mansoni peroxiredoxin 2. S. mansoni Prx2 activity coupled to TGR/GSH (TGR is thioredoxin glutathione reductase), NADPH fluorescence loss, qHTS. 0.07% of 65,000 active. AID 448. Potency, µM
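Purified S. mansoni TGR and Prx2 in pH 7.4 phosphate buffer with EDTA and Tween-20 were preincubated with compounds for 15 min. Further NADPH/GSH was added, then a 2.5 mM H2O2 aliquot initiated turnover, followed kinetically by NADPH fluorescence.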
Anthrax LT inh: inhibitors of anthrax lethal toxin internalization; AID 912; Cells, anthrax lethal toxin internalization, FRET ratio (460/530); Potency, µM (titrated, usually from 40 µM), usual class: inhibitors; 0.67% of 70,000 active; note: nearly all actives have a fitted effect of over 50% in size
AmpC inh det: blocks E. coli AmpC beta-lactamase in presence of detergent | P00811 | purified AmpC, nitrocefin hydrolysis with detergent | Potency, µM (highest dose often 28.7 µM) | 0.09% of 71,000 active | AID 584; active = well fitted curve in the direction sought with a large enough effect; inconclusive = small, poorly fitted or top-dose-only effect
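E. coli AmpC (5.3 nM) in 20 mM phosphate pH 7.0 with 0.01% Triton X-100, preincubated 15 min RT with compound; nitrocefin (2 uL of 800 uM stock) hydrolysis followed by 480 nm absorbance every 20 s over 4 min.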
Of the large screens only hits and unclear results are named; the others gave an inactive call; ! = a repeat was not active; [ ] = dose if it differs, or a comment. The list is not random: actives were taken first. Their share in the collection is about 2.6%. Unless noted, calls come from the whole dose curve.

CNCC[C@H](Oc1ccccc1OC)c1ccccc1	none
O=c1c2ccccc2sn1-c1cc(S(=O)(=O)N2CCOCC2)ccc1N1CCOCC1	Anthrax LT inh 0.159µM
CNc1sc(C(=O)c2cccs2)c(N)c1-c1nc2ccccc2s1	AmpC nodet inh 13µM[single pt active], Anthrax LT inh inconclusive
COc1ccc(S(=O)(=O)N2CCN(C)CC2)c2ccccc12	AmpC nodet inh 3.98µM[single pt active]
N[C@H](C(=O)O)[C@H](N)C(=O)O	none
CCOc1ccc(-c2n[nH]c(C)c2Oc2ccccc2OC)c(O)c1	none
FC(F)(F)c1ccccc1-c1ccc2ncnc(NC3CCNCC3)c2c1	Anthrax LT inh inconclusive
O=C(NCCc1ccccc1)C1CCCN(S(=O)(=O)c2cccs2)C1 (stereo unspecified)	AmpC nodet inh 3.98µM[single pt active]
c1csc(CNc2ncncc2-c2ccoc2)c1	none
O=S(=O)(c1ccccc1)N1CN2CN(C1)CN(S(=O)(=O)c1ccccc1)C2	none
CCOc1ccc(OCC)c(S(=O)(=O)NCc2ccc3c(c2)OCO3)c1	AmpC nodet inh 4µM[single pt active]
O=C(Cn1nc(Cc2cccnc2)c2ccccc2c1=O)Nc1ccc2c(c1)OCO2	AmpC nodet inh 3.98µM[single pt active]
FC(F)(F)c1cc(-c2ccco2)nc(NCc2ccco2)n1	Anthrax LT inh inconclusive
N#C/C(=C\c1ccc(O)c(O)c1)C(=O)NCCCc1ccccc1	AmpC nodet inh 0.2µM!, Anthrax LT inh inconclusive
COc1ccccc1S(=O)(=O)Cc1ccc(C(=O)NCCN2CCCC2)o1	none
O=C(NCc1ccco1)c1ccc(CS(=O)(=O)c2cccc(C(F)(F)F)c2)o1	none
COc1ccc(CNc2ccnc(-c3cccc(NS(C)(=O)=O)c3)n2)c(OC)c1	none
COc1cc(OC)c(NC2c3ccccc3C(=O)N2c2cc(C)ccn2)cc1Cl (stereo unspecified)	none
CN1CCN(c2ncc3nc(-c4cccs4)c(=O)n(C[C@H]4CCCO4)c3n2)CC1	Anthrax LT inh inconclusive
CCCCNC(=O)c1ccc(CS(=O)(=O)c2ccc(OC)cc2)o1	AmpC nodet inh 4µM[single pt active]
CCc1ccc(NC2=NCC(=O)N2Cc2ccc3c(c2)OCO3)cc1	Anthrax LT inh 10µM
CCOC(=O)CN1C(=O)C(=O)c2cccc(C)c21	AmpC nodet inh 4µM[single pt active]
CCOc1ccc2nc(NC(=O)C3CCCN(S(=O)(=O)c4c(C)noc4C)C3)sc2c1 (stereo unspecified)	AmpC nodet inh 4µM[single pt active], Anthrax LT inh inconclusive
COc1ccc(CNC(=O)[C@H](C)[C@H]2C[C@]2(C)[C@H](NC(=O)OCc2ccccc2)c2ccccc2)cc1OC	none
Cc1cc(C)nc(SCC(=O)Nc2ccc(S(=O)(=O)Nc3onc(C)c3C)cc2)n1	none
O=C1Nc2ccccc2C2(CCN(CCc3ccc(C(F)(F)F)cc3)CC2)O1	Anthrax LT inh 10µM (no result: AmpC nodet inh, SmPrx2 inh, AmpC inh det)
CCOC(=O)N1CCN(C(=O)c2ccccc2-c2ccccc2)CC1	Anthrax LT inh inconclusive
COc1ccc(CNc2oc(-c3ccccc3)nc2C#N)cc1	AmpC nodet inh 4µM[single pt active]
c1csc(Cn2c(-c3cccs3)nc3ccccc32)c1	none
O=C1CCc2cc(S(=O)(=O)N3CCCC3C(=O)N3CCN(c4ccccc4F)CC3)ccc2N1 (stereo unspecified)	none
Cc1ncc2c(c1O)COP(=O)(O)OC2	none
c1ncc(-c2ccoc2)c(NC2CC2)n1	Anthrax LT inh inconclusive
COc1ccc2ccccc2c1C1CC(=O)N2CN(Cc3ccco3)CSC2=C1C#N (stereo unspecified)	AmpC nodet inh 3.98µM[single pt active], Anthrax LT inh inconclusive
Cn1cc(Cl)c(C(=O)N(Cc2ccccc2)c2ccccn2)n1	AmpC nodet inh 4µM[single pt active]
CS(=O)(=O)c1nc(-c2ccco2)cc(C(F)(F)F)n1	Anthrax LT inh 10µM
Cn1c(=O)oc2cc(S(=O)(=O)N3CCCC(C(=O)NCCN4CCOCC4)C3)ccc21 (stereo unspecified)	AmpC nodet inh 4µM[single pt active]
COc1ccc2[nH]cc(CCNc3ccnc(-c4ccccc4C)n3)c2c1	Anthrax LT inh inconclusive
Brc1ccccc1Cn1c(-c2cncs2)nc2ccccc21	Anthrax LT inh 10µM
O=C(c1ccc(Cl)cc1)c1ccccc1C(=O)N1CCOCC1	none
O=S(=O)(Nc1ccn(-c2ccccc2)n1)c1ccc(Br)cc1	AmpC nodet inh 5.01µM, Anthrax LT inh inconclusive (no result: SmPrx2 inh)
c1ccc(-c2cccc(N3CCC4(CCNCC4)CC3)c2)cc1	Anthrax LT inh 10µM
O=CN1CCN(C[C@H](O)CN2CCCCC2)CC1	none
Oc1cc(O)c2c(c1)O[C@H](c1ccc(O)c(O)c1)[C@@H](O)[C@@H]2c1c(O)cc(O)c2c1O[C@@H](c1ccc(O)c(O)c1)[C@H](O)C2	none
C=C(C)COc1ccc(-c2n[nH]c(C)c2Oc2ccccc2OC)c(O)c1	Anthrax LT inh 10µM
COc1ccccc1NC(=O)NCCN1C(=O)C2C3C=CC(C3)C2C1=O (stereo unspecified)	AmpC nodet inh 3.98µM[single pt active]
CC#C[C@@]1(O)CC[C@@H]2[C@@H]3CCC4=CC(=O)CCC4=C3[C@@H](c3ccc(N(C)C)cc3)C[C@]21C	Anthrax LT inh inconclusive
CCNc1ncc2nc(-c3ccc(F)cc3)c(=O)n(C)c2n1	Anthrax LT inh inconclusive
CCOC(=O)C1CCN(CC(O)COc2ccc(C(C)=O)cc2)CC1 (stereo unspecified)	AmpC nodet inh 3.2µM[single pt active]
O=C(Cn1c(=O)oc2cc(S(=O)(=O)N3CCCC3)ccc21)Nc1ccc(C(F)(F)F)cc1	AmpC nodet inh 10µM[single pt active]
CCOC(=O)SC1=N/C(=C\c2ccc(N(C)C)cc2)C(=O)S1	AmpC nodet inh 15.8µM, AmpC inh det 5.01µM
COc1ccc(S(=O)(=O)N(CCCN2CCCC2=O)Cc2cc3cc(C)c(C)cc3[nH]c2=O)cc1	SmPrx2 inh 58.2
COc1cc([C@H](O)CO)ccc1O	none
Cc1cc(C)nc(SCC(=O)c2ccc(O)cc2O)n1	AmpC nodet inh 3.98µM[single pt active]
O=C(COC(=O)c1ccccc1Nc1ccccc1)NCc1ccco1	none
CCOC(=O)C1CCN(CCC(=O)Nc2cccc(Cl)c2)CC1	Anthrax LT inh 10µM
COC(c1ccccc1Br)C(C)/C=C/CCO (stereo unspecified)	none (no result: AmpC nodet inh, SmPrx2 inh, AmpC inh det)
Cn1cccc1C(=O)N1CCC2(CCCN(C(c3ccccc3)c3ccccc3)C2)CC1	none
Nc1nc(-c2ccco2)nn1C(=O)CCc1ccccc1	none
O=C(CCCCn1c(=O)[nH]c2ccccc2c1=O)NC1CCN(Cc2ccccc2)CC1	AmpC nodet inh 3.16µM[single pt active]
CCN=C(N)CSS(=O)(=O)O	none
Nc1nc(N2CCCCC2)nc2ccccc12	Anthrax LT inh 20µM
